COUP-TFII inh: blocks human COUP-TFII nuclear receptor | P24468 | HEK293T NGFI-A luciferase reporter, luminescence | inhibition, % at 8.6 µM | 0.7% of 370,000 active | AID 686940;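 active means inhibition above a per-plate cutoff, mean inhibition of test wells between control levels plus 3 SD, cut at about 38% in these data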;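 further: cells cotransfected with COUP-TFII expression vector driving the NGFI-A reporter; 0% = median of COUP-TF2 test wells and 100% = reporter-only cells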
SRC1 inh: inhibits human SRC1 coactivator; Q15788; HEK293 GAL4-SRC1 luciferase reporter, luminescence; inhibition, % at 3.6 µM; 0.12% of 360,000 active; AID 588354;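 active means inhibition above the campaign mean plus 3 SD, with each screening campaign given its own cutoff, cut at about 60% in these data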;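 further: 0% = DMSO treated cells and 100% = gossypol at 36 µM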
SRC2 inh: inhibits human steroid receptor coactivator 2 | Q15596 | inhibition, % at 9 µM | 0.17% of 370,000 active | HEK293 GAL4-SRC2 luciferase reporter, luminescence;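 active means inhibition above the mean inhibition of all tested compounds plus 3 SD, set per campaign, cut at about 52% in these data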;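 further: 0% = DMSO treated cells and 100% = cells given Gossypol at 36 µM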
Gli-Sufu block: blocks Gli-Sufu signaling in a luciferase reporter; Sufu-KO-LIGHT fibroblasts, Gli luciferase reporter luminescence; 0.74% of 340,000 active; AID 588413; inhibition, % at 5 µM;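 active means inhibition above about 55%, limit read from the data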;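 further: 0% = DMSO-treated cells and 100% = wells with medium but no cells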
LRH-1 inv ag: NR5A2 inverse agonism in reporter assay. O00482. HEK293T StAR-luciferase reporter, LRH-1 transfected, 24 h. inhibition, % at 3.6 µM. 0.13% of 360,000 active;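 active means inhibition above the mean inhibition of all tested compounds plus 3 SD, cut at about 73% in these data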;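 further: 0% = DMSO wells and 100% = reporter-only cells lacking LRH-1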
SRC3 inh: human NCOA3 inhibition; Q9Y6Q9; HEK293 GAL4-SRC3 luciferase reporter, luminescence; inhibition, % at 3.6 µM; 0.17% of 360,000 active; AID 588352;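 active means inhibition above a per-campaign cutoff, the mean of all compounds plus 3 SD, cut at about 60% in these data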;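 further: 0% = DMSO-treated cells and 100% = gossypol-treated cells at 36 µM; higher means less SRC3-driven luciferase light from the GAL4 reporter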
Numbers without * were called inactive. An excerpt weighted towards active compounds, which were near 1.2% of everything screened.

For CCOC(=O)CC[C@@H]1CC[C@]2(CCCN(Cc3ccccn3)C2)O1 the results were COUP-TFII inh -2 and SRC2 inh 9.
For CC(=O)N1N=C2C3CCN(CC3)C2C1c1ccccc1 (configuration not stated) the results were COUP-TFII inh 8, SRC1 inh 1, SRC2 inh -10, Gli-Sufu block -1, LRH-1 inv ag -4 and SRC3 inh 21.
c1ccc(-c2[nH]c(-c3ccccc3)[n+](CC3CO3)c2-c2ccccc2)cc1 (configuration not stated) was read as COUP-TFII inh -5, SRC1 inh 21, SRC2 inh 35, Gli-Sufu block 1, LRH-1 inv ag 17 and SRC3 inh 34.
COC(=O)C1C(c2ccccc2)CC2CCC1N2C (configuration not stated) was read as COUP-TFII inh -28 and SRC2 inh -1.
`CCOc1ccc(-c2c(C)n(-c3ccc(OCC)cc3)c3[n+]2CCCCC3)cc1` gave COUP-TFII inh 90*, SRC1 inh 74*, SRC2 inh 33, Gli-Sufu block 88*, LRH-1 inv ag 88* and SRC3 inh 82*.
`CCOP(=O)(OCC)C1(O)C(=O)Nc2ccccc21` (configuration not stated) gave COUP-TFII inh 2, SRC1 inh 1, SRC2 inh 13, Gli-Sufu block -10, LRH-1 inv ag 25 and SRC3 inh 1.
`C=CCCC(NC(=O)OCc1ccccc1)P(=O)(Oc1ccccc1)Oc1ccccc1` (configuration not stated) gave COUP-TFII inh 3.
C[C@@H]1O[C@@H](O[C@H]2C[C@@H](O)[C@]3(CO)[C@H]4[C@H](O)C[C@]5(C)[C@@H](C6=CC(=O)OC6)CC[C@]5(O)[C@@H]4CC[C@]3(O)C2)[C@H](O)[C@H](O)[C@H]1O was read as SRC1 inh 88*, Gli-Sufu block -1, LRH-1 inv ag 103* and SRC3 inh 93*.
`CP(=O)(O)CN1CCCCC1` gave COUP-TFII inh 4, SRC1 inh 14, SRC2 inh 3, Gli-Sufu block -10, LRH-1 inv ag 15 and SRC3 inh 30.
COC1=CC(=O)[C@]2(C=C1OC)OC[C@@H]1Oc3c(ccc4c3C=CC(C)(C)O4)C(=O)[C@@H]12 was read as COUP-TFII inh 73*, SRC2 inh 1 and Gli-Sufu block 85*.
C[C@H]1[C@H](OC(=O)CCC(=O)NCc2ccc(C(=O)O)cc2)O[C@@H]2O[C@@]3(C)CC[C@H]4[C@H](C)CC[C@@H]1C24OO3 was read as SRC1 inh 62*, Gli-Sufu block 89*, LRH-1 inv ag 89* and SRC3 inh 72*.
O=c1[nH]c2ccccc2n1C1CCN(C(CCc2ccccc2)c2nnnn2C2CCCCC2)CC1 (configuration not stated) was read as COUP-TFII inh 5, SRC1 inh 48, SRC2 inh 3, LRH-1 inv ag 23 and SRC3 inh 54.
For CC(=O)OCC12CC(OC(=O)CC(C)C)C(C)=CC1OC1C(O)C(OC(C)=O)C2(C)C12CO2 (configuration not stated) the results were COUP-TFII inh 92*, SRC1 inh 95*, SRC2 inh 77*, Gli-Sufu block 90*, LRH-1 inv ag 98* and SRC3 inh 95*.
Screening COc1ccc(CC(C)NCCc2ccc(OC)c(OC)c2)cc1 (configuration not stated) returned COUP-TFII inh -6, SRC1 inh 6, SRC2 inh 17, Gli-Sufu block -8, LRH-1 inv ag 0 and SRC3 inh 5.
For CCOC(=O)c1ccc(-[n+]2c(-c3ccccc3)cc(-c3ccccc3)cc2-c2ccccc2)cc1 the results were Gli-Sufu block 47.
Screening COC1CCC(OC2CC(C3(C)CCC4(CC(O)C(C)C(C(C)/C=C(\C)C(=O)C(C)CC(C)C(=O)O)O4)O3)OC3(OC(C4OC(O)(CO)C(C)CC4C)CC3C)C2C)OC1C (configuration not stated) returned COUP-TFII inh -39, SRC1 inh -24, SRC2 inh -2, Gli-Sufu block 77*, LRH-1 inv ag 7 and SRC3 inh 10.
For C#C[C@]1(O)CC[C@H]2[C@@H]3[C@H](O)C[C@H]4C[C@@H](O)CC[C@]4(C)[C@H]3CC[C@@]21C the results were COUP-TFII inh -9, SRC1 inh 0, SRC2 inh -9, LRH-1 inv ag 0 and SRC3 inh -6.
Screening C=C1C(O)[C@@H]2O[C@]3(CC[C@H](/C=C/C(C)[C@@H]4CC(C)=CC5(O[C@H](C[C@@](C)(O)C(=O)O)CCC5O)O4)O3)CC[C@H]2O[C@@H]1C(O)CC(C)[C@H]1OC2(CCCCO2)CCC1C (some centres not stated) returned Gli-Sufu block 93*.
Cc1ccc(-c2cc(-c3ccc(C)cc3)[n+](-c3ccccc3)c(-c3ccc(C)cc3)c2)cc1 was read as SRC1 inh 65*, Gli-Sufu block 91*, LRH-1 inv ag 93* and SRC3 inh 79*.
`O=c1c2ccccc2nc(/C=C/c2ccc([N+](=O)[O-])o2)n1-c1ccc(O)cc1` gave COUP-TFII inh -14, SRC1 inh -58, SRC2 inh 2, Gli-Sufu block 75*, LRH-1 inv ag 10 and SRC3 inh 10.
For O=c1[nH]c(=O)n(CCC2=CCCCC2)c(O)c1C=NC1CCN(Cc2ccccc2)CC1 the results were COUP-TFII inh 52*, SRC1 inh 11, SRC2 inh 26, Gli-Sufu block 12, LRH-1 inv ag 23 and SRC3 inh 35.
Screening O=[N+]([O-])c1ccc(C[n+]2c(-c3ccccc3)cc(-c3ccccc3)cc2-c2ccccc2)cc1 returned COUP-TFII inh 12, SRC1 inh -4, SRC2 inh 12, Gli-Sufu block 28, LRH-1 inv ag 24 and SRC3 inh 7.
`CCCCCCCCCCCCCCCC[N+](C)(C)C` gave COUP-TFII inh 9, SRC1 inh 5, SRC2 inh 2, Gli-Sufu block 62*, LRH-1 inv ag 17 and SRC3 inh 12.
For COC(=O)C1=C(c2cc3ccccc3s2)C[C@@H]2CC[C@H]1N2C(=O)NC1CCCCC1 the results were COUP-TFII inh 12, SRC1 inh -1, SRC2 inh -23, Gli-Sufu block 12, LRH-1 inv ag 7 and SRC3 inh -4.
`CC(=O)Nc1ccc(S(=O)(=O)N2Cc3ccccc3-n3nncc3C2)cc1` gave COUP-TFII inh 4, SRC1 inh -14, SRC2 inh 17, LRH-1 inv ag -30 and SRC3 inh 15.
For CC(C)(O)/C=C/C(=O)[C@](C)(O)C1[C@H](O)C[C@@]2(C)C3CC=C4C(C[C@H](O)[C@@H](O)C4(C)C)[C@]3(C)C(=O)C[C@]12C (some centres not stated) the results were SRC1 inh -5, Gli-Sufu block 72*, LRH-1 inv ag 7 and SRC3 inh 25.
Fc1ccc(NC(=S)N2Cc3ccccc3-n3nncc3C2)cc1 was read as COUP-TFII inh 0, SRC1 inh 20, SRC2 inh 4, LRH-1 inv ag -1 and SRC3 inh -2.
Screening Cn1ncnc2c(=O)n(C)c(=O)nc1-2 returned SRC1 inh 88*, Gli-Sufu block 94*, LRH-1 inv ag 100* and SRC3 inh 91*.
CN(C)C(=S)SSC(=S)N(C)C was read as COUP-TFII inh 3, SRC1 inh -43, SRC2 inh -31, Gli-Sufu block 68*, LRH-1 inv ag 20 and SRC3 inh -1.

Bioassay records: PubChem, several laboratories
